Compound activity from PubChem BioAssay.
Rows were chosen to be rich in hits. Some 3.6% of all compounds tested hit in one or more screens of this group.
Myeloid diff MLP = promotes myeloid progenitor differentiation; ER-HoxA9 myeloid progenitors, lysozyme-GFP differentiation, flow cytometry; calls only at 10 µM; AID 624256; 360,000 compounds, 1% hits;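 active means normalized GFP-positive differentiation at or above the plate's own cutoff, the solvent-only control mean plus 3 SD; inconclusive means no clear call, values can overlap the other calls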;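 further: cells exposed to compound for four days before flow analysis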
NadD block = blocks S. aureus nicotinate mononucleotide adenylyltransferase | purified NadD enzyme, colorimetric absorbance read-out | inhibition, % at 20 µM | 360,000 compounds, 0.78% hits; in the data active means inhibition above about 26%
NRP1-CendR mod = NRP-1/CendR interaction modulation. inhibition, % at 25 µM. 360,000 compounds, 0.85% hits. FAM-RPARPAR peptide binding to NRP-1, fluorescence polarization. O14786;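 active means inhibition or corrected inhibition above about 18%, plus a signal ratio from 0.5 to 1.5, limit read from the data, passing the limit was not always enough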
CRFR2-BP antag = antagonists of CRF-binding protein/CRF-R2 receptor complex. HEK293 CRF-R2/CRF-BP, CRF-induced calcium fluorescence. inhibition, % at 11.8 µM. 350,000 compounds, 0.59% hits. AID 588475;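 active means inhibition of the ligand-induced calcium signal above about 50% at the single tested concentration, limit read from the data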
FAS-TE inh = inhibitors of human fatty acid synthase thioesterase domain | P49327 | 360,000 compounds, 0.67% hits | inhibition, % at 15 µM | recombinant FAS-TE, OMFH fluorogenic substrate, fluorescence endpoint;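 active means compounds whose normalised, plate-corrected inhibition of enzyme fluorescence in the single-dose primary screen is 50% or more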
FAS-TE conf = FAS thioesterase (human) inhibition, confirmation. inhibition, % at 15 µM. recombinant FAS-TE, OMFH fluorogenic substrate, fluorescence. shares compounds with FAS-TE inh. 2,300 compounds, 45% hits. AID 624325;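 active means compounds inhibiting the enzyme by at least 50% at 15 µM in any one of the replicates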
Large screens that a line does not name were inactive (follow-up assays come after a bar, where shown).

O=c1[nH]c2ccc(Cl)cc2c(O)c1-c1ccccc1	none
Cc1ccc2[nH]c3nc(N/N=C/c4cccc(O)c4)nnc3c2c1	none
CC(C)c1c(C#N)c(N)nc(SCC(=O)c2cc3ccccc3oc2=O)c1C#N	none
Cc1ccc(S(=O)(=O)N(C)C[C@H]2OCCCC[C@H](C)Oc3ccc(NC(=O)Nc4cccc5ccccc45)cc3C(=O)N([C@@H](C)CO)C[C@H]2C)cc1	FAS-TE inh 82.4 | FAS-TE conf inactive
Cc1ccccc1CS(=O)(=O)c1nnc([C@H](Cc2ccccc2)NC(=O)OC(C)(C)C)o1	FAS-TE inh 63.6 | FAS-TE conf 26.8
NS(=O)(=O)c1ccc(CCNc2ncnc3sccc23)cc1	none
COc1ccc(N2CCN(C(=O)CSc3ccc([N+](=O)[O-])cc3)CC2)cc1	FAS-TE inh 60 | FAS-TE conf 33
COc1ccc(S(=O)(=O)Nc2cccc(-c3ccc(N4CCCCCC4)nn3)c2)cc1OC	Myeloid diff MLP inconclusive, FAS-TE inh 53.7 | FAS-TE conf inactive
O=C(CCNC(=O)c1ccc([N+](=O)[O-])cc1)NCCc1ccc(Cl)cc1	FAS-TE inh 62 | FAS-TE conf 70
O=C(Cn1[nH]c(=O)c2ccccc2c1=O)Nc1ccc(-c2nnc3n2CCCCC3)cc1	none
O=C(COc1ccc2c(-c3ccccc3)cc(=O)oc2c1)N[C@@H](Cc1c[nH]c2ccc(O)cc12)C(=O)O	FAS-TE inh 74 | FAS-TE conf 70
COC(=O)C1(C)NC(c2ccc(O)cc2)C2C(=O)N(c3ccc(C)cc3)C(=O)C21 (stereo not given)	none
CC(C)Oc1cc(F)ccc1-c1cc(C(=O)NCCc2ccncc2)[nH]n1	Myeloid diff MLP inconclusive (no result: CRFR2-BP antag)
CCOc1ccc(-n2cc(C(=O)Nc3cccc(Cl)c3)c3cc(OC)c(OC)cc3c2=O)cc1	FAS-TE inh 59.2 | FAS-TE conf inactive
CC(=O)c1cccc(NC(=O)C2Cc3c(-c4ccc(Cl)cc4)ccnc3O2)c1 (stereo not given)	none (no result: CRFR2-BP antag)
COc1ccc2[nH]c3c(c2c1)CCN1C(=O)C(CC(=O)NCC24CC5CC(CC(C5)C2)C4)C[C@H](C(=O)N2CCOCC2)[C@@]31CCC1CCCC1 (stereo not given in full)	FAS-TE inh 80 | FAS-TE conf inactive
O=C1C=C(c2ccc(Cl)c(C(F)(F)F)c2)C[C@@H](c2ccc(F)cc2)C1	FAS-TE inh 53.2 | FAS-TE conf inactive
Cc1ccc(NC(=S)NCc2ccc(S(N)(=O)=O)cc2)cc1Cl	none
C/C=C/c1cccc(-c2nc(C(=O)N3CCOCC3)cc3c2[C@H](CCO)N(C(=O)NC(C)C)C3)c1	none (no result: CRFR2-BP antag)
CCOC1=C2CN(S(=O)(=O)c3ccc(C)cc3)[C@H](c3ccccc3)C[C@H]2n2c(=O)n(-c3ccccc3)c(=O)n2C1	FAS-TE inh 70 (no result: CRFR2-BP antag) | FAS-TE conf inactive
COc1ccc([N+](=O)[O-])cc1NC(=O)CSc1ccc2ccccc2c1	FAS-TE inh 55.0 | FAS-TE conf inactive
CN(C)S(=O)(=O)c1ccc(C(=O)Nc2nc(-c3cc4ccccc4o3)cs2)cc1	none
Cc1cccc(C)c1Cn1c(C)c(C(=O)NCc2ccc([N+](=O)[O-])cc2)sc1=O	FAS-TE inh 61 (no result: CRFR2-BP antag) | FAS-TE conf 62
O=C(CSc1nc2ccccc2c(=O)n1-c1ccccc1Cl)Nc1cccc(S(=O)(=O)N2CCOCC2)c1	FAS-TE inh 95.1 | FAS-TE conf inactive
CNC(=S)N(CCc1c(C)[nH]c2ccccc12)Cc1cc(OC)c(OC)c(OC)c1	none
CN(C(=O)COC(=O)C1(C)CC1(Cl)Cl)c1c(N)n(Cc2ccccc2)c(=O)[nH]c1=O (stereo not given)	none
COc1ccc(C2NC(c3ccc(OC)cc3)C(c3ccccc3)C(=O)C2c2ccccc2)cc1 (stereo not given)	FAS-TE inh 62 | FAS-TE conf inactive
O=C(Cc1ccc(S(=O)(=O)N2CCOCC2)s1)N1CCN(S(=O)(=O)c2ccccc2[N+](=O)[O-])CC1	FAS-TE inh 87.3 | FAS-TE conf 83.3
COc1ccc(NC(=O)/C=C/c2ccc(S(=O)(=O)N3CCOCC3)cc2)cc1	none
N#Cc1ccc(C(=O)OCC(=O)Nc2ccc(N3CCOCC3)cc2)cc1	none
CC(=O)OCCCNc1cc(Sc2ccc(Cl)cc2)c2nonc2c1[N+](=O)[O-]	Myeloid diff MLP inconclusive, FAS-TE inh 62.4 | FAS-TE conf inactive
CC1(C2CC2)NC(=O)N(CC(=O)Nc2ccc(OC(F)F)cc2)C1=O (stereo not given)	none
Cc1nn(-c2ccccn2)c2c1C(c1ccccc1Cl)C1=C(N2)c2ccccc2C1=O (stereo not given)	FAS-TE inh 53.0 | FAS-TE conf inactive
CC(C)NC(=O)c1ccccc1NC(=O)Cc1ccc([N+](=O)[O-])cc1	none
Cc1nc(Sc2ccc(Br)cc2)c(C#N)c(C)c1[N+](=O)[O-]	FAS-TE inh 61.0 | FAS-TE conf inactive
